Hits are enriched below; roughly 12% of the tested compounds scored in any of these assays.
AMA1-RON2 inh = qHTS for Inhibitors of AMA1-RON; Towards Development of Antimalarial Drug Lead: Primary Screen. AlphaScreen AMA1-biotinylated RON2 peptide binding. Potency, µM (top dose mostly 58.2 µM), actives largely listed as inhibitors. hit rate 0.2% among 360,000; further: nearly all actives have a fitted effect of over 45% in size
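AMA1 (3D7) with his tag at 25 nM final met compounds first, then biotinylated RON2 peptide at 25 nM; detection used donor plus acceptor beads, 10 µg/mL apiece, read by AlphaScreen after 30 min at room temperature.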
NS1 function inh = qHTS Assay for Inhibitors of Influenza NS1 Protein Function; Potency, µM (top dose mostly 46.1 µM); AID 2326, 2010; hit rate 0.4% among 270,000; calls by dose curve; further: actives are rising curves; nearly all actives have a fitted effect of over 50% in size
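A cell-based growth assay was used: compounds that relieve NS1-induced slow growth of budding yeast raise OD600. Assay medium was yeast nitrogen base with ammonium sulphate and -URA supplement, pH 6.0, with 2% galactose.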
HCV inh = qHTS Assay for Inhibitors of Hepatitis C Virus (HCV); Potency, µM (series often up to 41.8 µM), usual class: inhibitors; hit rate 3.4% among 340,000; Huh7.5.1 HCVcc-Cre infection, luciferase reporter, 44 h; AID 651820, 2012
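1,000 cells/well; 4 h culture; + compound; + HCVcc-Cre (~0.5 moi); 44 h; luciferase substrate, RT 15 min; read 15 sec.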
SARS PLpro yeast = qHTS of Yeast-based Assay for SARS-CoV PLP; S. cerevisiae expressing SARS-CoV PLpro, growth rescue; Potency, µM (doses to about 32.9 µM), hits mostly activators; hit rate 0.19% among 330,000; AID 485353, 2010; calls by dose curve; further: nearly all actives have a fitted effect of over 55% in size
Pf growth 96h = Primary qHTS for delayed death inhibitors of the malarial parasite plastid, 96 hour incubation | P. falciparum luciferase reporter growth, 96 h | Potency, µM (top dose mostly 28.7 µM), usual class: inhibitors | hit rate 6.9% among 320,000 | AID 504834, 2011
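Readout is luminescence from an integrated firefly luciferase in P. falciparum. Red cells, 2% hematocrit and 0.05% parasitemia final, were cultured with compound through two parasite generations (96 hours) at 37 C, 5% CO2.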
Pf growth 48h = Primary qHTS for delayed death inhibitors of the malarial parasite plastid, 48 hour incubation | P. falciparum luciferase growth in erythrocytes, 48 h | Potency, µM (doses to about 28.7 µM), actives largely listed as inhibitors | hit rate 5.9% among 310,000 | AID 504832, 2011
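In quantitative HTS format, infected erythrocytes bearing luciferase-reporter parasites were treated for a single generation at 37 C. Luminescence after adding detection reagent served as the growth measure.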
Each line names hits and unclear results; the compound was inactive in the other large screens; ! = not confirmed by another sample. Unless noted, the call rests on the fitted dose curve; in most records, active means well fitted curve in the direction sought with a large enough effect; inconclusive means small, poorly fitted or top-dose-only effect, or another doubt; inactive means no such curve, though single readings can be large; an effect the other way counts as inactive or inconclusive.

O=[N+]([O-])c1ccc(OCC(O)CNC2CCCC2)cc1 (stereo unspecified)	AMA1-RON2 inh inconclusive, NS1 function inh inconclusive
CS(=O)(=O)c1ccc(C(=O)Nc2cc(S(C)(=O)=O)ccc2Cl)cc1	none
CCOC(=O)C1=C(C)NC(C)=C(C(=O)OCC)C1c1ccc(Br)o1	HCV inh inconclusive, Pf growth 96h 11.7µM, Pf growth 48h inconclusive
CCOC(=O)c1cc(C(=O)OCC)c(=O)[nH]c1N1CCCCC1	Pf growth 96h inconclusive, Pf growth 48h inconclusive (no result: NS1 function inh)
OC[C@H](O)[C@H](O)[C@@H](O)[C@@H](O)[C@@H]1SC(c2ccccc2)=NN1c1ccccc1	Pf growth 96h inconclusive, Pf growth 48h 13.1µM
CCn1c(SCC(=O)Nc2nc3c(s2)CCCC3)nnc1-c1ccccc1	Pf growth 48h 2.1µM (no result: HCV inh)
O=C1O[C@@H]([C@H](O)CO)C(O)=C1O	none (no result: NS1 function inh, SARS PLpro yeast, Pf growth 96h, Pf growth 48h)
O=C(NCc1ccccc1Cl)c1nnc(CS(=O)(=O)c2ccccc2)o1	Pf growth 48h 5.2µM
CCCCCCN(C(=O)CCCCCN1C(=O)NC(c2ccc(C3CCCCC3)cc2)C(C(=O)OCc2ccccc2)=C1C)C(C(=O)NCCCC)c1ccc(OCC(=O)OC)c(C(=O)OC)c1 (stereo unspecified)	Pf growth 96h 2.08µM, Pf growth 48h 2.94µM (no result: AMA1-RON2 inh, HCV inh)
O=C(C1CCCO1)N1CCN(S(=O)(=O)c2ccc(Cl)cc2)CC1 (stereo unspecified)	none
COc1ccc(S(=O)(=O)N2CCCCC2)cc1NC(=O)c1ccc(N2CCCC2=O)cc1	Pf growth 96h inconclusive, Pf growth 48h 9.28µM (no result: NS1 function inh)
COc1cccc(-c2nn(C)c3sc(C(=O)NCc4ccc5c(c4)OCO5)cc23)c1	HCV inh 14.1µM (no result: Pf growth 48h)
O=C(C1CCN(S(=O)(=O)c2cccc3nsnc23)CC1)N1CCCCC1	none
CC(c1nc2ccccc2n1Cc1ccccc1)N1CCCCC1 (stereo unspecified)	Pf growth 96h inconclusive, Pf growth 48h inconclusive
Cc1ccc2c(c1)N(C(=O)c1ccco1)C(C)(C)c1ssc(=S)c1-2	AMA1-RON2 inh 12µM, Pf growth 96h 5.2µM (no result: Pf growth 48h)
COc1ccccc1NS(=O)(=O)c1cc(NC(=O)c2ccc(=O)[nH]c2)ccc1N1CCOCC1	HCV inh inconclusive, Pf growth 96h 12µM, Pf growth 48h inconclusive
CCOc1ccc(CCNC(=O)COC(=O)c2cc(OC)c(OC)cc2[N+](=O)[O-])cc1OCC	HCV inh inconclusive, Pf growth 96h inconclusive, Pf growth 48h 15µM (no result: NS1 function inh)
CN(C)c1cc[n+](CC(=O)Nc2ccc(Oc3ccccc3)cc2)cc1	HCV inh inconclusive, Pf growth 96h inconclusive, Pf growth 48h inconclusive (no result: NS1 function inh)
CC(OC(=O)/C=C/c1ccccc1)C(=O)N1CCc2ccccc21 (stereo unspecified)	none (no result: NS1 function inh, SARS PLpro yeast)
C[C@@]12C(=O)OC(=O)[C@]1(C)C1CCC2O1	HCV inh 0.501µM, Pf growth 96h 1.85µM, Pf growth 48h 2.94µM (no result: NS1 function inh, SARS PLpro yeast)
CN1CCC(Oc2ccccc2Sc2ccccc2)CC1	HCV inh inconclusive, Pf growth 96h 13µM, Pf growth 48h inconclusive
Cc1c(C(=O)NC(C)CCc2ccccc2)cccc1[N+](=O)[O-] (stereo unspecified)	Pf growth 48h inconclusive
COc1ccc(OC)c(Nc2nc(-c3ccncc3)nc3ccccc23)c1	HCV inh 4.47µM, Pf growth 96h 1.85µM, Pf growth 48h 1.85µM
CC(CCCC(C)(C)O)NC(=O)c1ccc(OC2CCN(C(=O)C3CC3)CC2)cc1 (stereo unspecified)	Pf growth 96h inconclusive
CCC(C)N(C(=O)Cn1nnc2ccccc21)C(C(=O)NCc1ccco1)c1cccc(OC)c1 (stereo unspecified)	Pf growth 96h 10.4µM
COc1ccc(-n2c(-c3ccc(Br)cc3)c[n+]3c2SC(C)C3)cc1 (stereo unspecified)	Pf growth 96h inconclusive, Pf growth 48h 0.33µM (no result: NS1 function inh)
O=C1CN(S(=O)(=O)c2ccc([N+](=O)[O-])cc2)CC(=O)N1	Pf growth 96h 12µM
CC(C)(C)NC(=O)C(c1ccc(C#N)cc1)n1c(=O)c(-c2cc3ccccc3[nH]2)nc2ccccc21 (stereo unspecified)	none (no result: NS1 function inh, HCV inh, SARS PLpro yeast, Pf growth 96h, Pf growth 48h)
O=C(CCCNS(=O)(=O)c1ccc(F)cc1)Nc1ccc(F)cc1	none
CCN(CC)C(=O)c1cc([N+](=O)[O-])cc2c1-c1ccc([N+](=O)[O-])cc1C2=C(C#N)C#N	Pf growth 96h inconclusive, Pf growth 48h 14.7µM
C/C=C\C(=O)Nc1cccc(C2=NOC3(C2)C[C@H](C(N)=O)N(C(=O)Cc2ccc([N+](=O)[O-])cc2)C3)c1 (stereo partly specified)	Pf growth 96h 12µM, Pf growth 48h inconclusive
CCOC(=O)c1c(-c2ccccc2)csc1NC(=O)CSc1nnc(C)s1	HCV inh inconclusive, Pf growth 96h inconclusive, Pf growth 48h 2.94µM
O=C(Nc1cccc(Cl)c1Cl)c1snnc1-c1ccccc1	NS1 function inh inconclusive
COc1ccc(N(C(=O)c2snc(C(N)=O)c2N)C(C(=O)NC2CCCCC2)c2ccc(F)cc2)c(OC)c1 (stereo unspecified)	Pf growth 48h inconclusive
COc1ccc(-c2cc(C(=O)Nc3ccc(F)cc3F)no2)cc1	Pf growth 96h inconclusive (no result: Pf growth 48h)
CCc1ccc(C2=NNC(=Nc3c(C)n(C)n(-c4ccccc4)c3=O)SC2)cc1	none
COc1cc(NC(=O)Cc2nn(C)c(=O)c3ccccc23)cc(OC)c1OC	HCV inh inconclusive, Pf growth 96h 10.4µM, Pf growth 48h 13.1µM
COc1ccccc1Nc1nc(-c2ccccc2)nc2ccccc12	HCV inh 10µM
COc1ccc(OCC(=O)Nc2cc(S(=O)(=O)N3CCCCC3)ccc2OC)cc1	HCV inh inconclusive (no result: NS1 function inh)
C/C(=C\[C@@H](NP(=O)(c1ccccc1)c1ccccc1)c1ccccc1)CO[Si](c1ccccc1)(c1ccccc1)C(C)(C)C	none (no result: NS1 function inh, SARS PLpro yeast, Pf growth 96h, Pf growth 48h)
Cc1n[nH]c(=O)c2c(NC(=O)CSc3ccc(Br)cc3)oc(C)c12	none (no result: NS1 function inh)
O=C(CSc1ncnc2c1nnn2Cc1ccccc1)NC1CCCCC1	none
CC(C)(CC(=O)O)CC(=O)NNc1ncccc1C#N	Pf growth 48h 4.1µM
CC(=O)Nc1ccc(-c2csc(Nc3ccc(Cl)cn3)n2)cc1	HCV inh inconclusive (no result: NS1 function inh)
CN(Cc1ccccc1)C(=O)c1nc2ccccn2c1CN1CCC(N2CCOCC2)CC1	none
CCn1c(-c2cc(-c3ccc(C)cc3)nc3ccccc23)n[nH]c1=S	Pf growth 96h 16.5µM, Pf growth 48h inconclusive (no result: NS1 function inh)
CC(=O)OCC1O[C@@H](O[C@@H]2C[C@H]3C(C)(C)[C@H](OC(C)=O)CC[C@]3(C)[C@H]3CC[C@]45C[C@]4(CC[C@H]5[C@@H](C)C[C@@H](O)[C@H](O)C(C)(C)O)[C@@]32C)[C@H](O)[C@@H](O)[C@@H]1O (stereo partly specified)	Pf growth 96h 5.9µM, Pf growth 48h 12µM (no result: AMA1-RON2 inh, NS1 function inh)
CCOC(=O)/C=C/C(=O)Nc1ccccc1C(=O)NC1CCCCC1	Pf growth 96h inconclusive, Pf growth 48h inconclusive
O=C1/C(=N\S(=O)(=O)c2cccs2)C([n+]2ccc(CCCc3ccccc3)cc2)=C([O-])c2ccccc21	HCV inh inconclusive, Pf growth 96h 1µM, Pf growth 48h 0.37µM

Bioassay records from PubChem.
